Assay results: PubChem BioAssay (NCATS)

Assay: qHTS profiling of the MIPE4 collection as inhibitors of Plasmodium falciparum (DD2) proliferation (AID 743345)
Details: P. falciparum Dd2 in erythrocytes, SYBR Green DNA, 72 h; at 28.5 µM (top of the series) unless noted
Method in brief: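 Erythrocytes infected with P. falciparum (0.3% parasitemia, 2.5% hematocrit) incubated with compounds 72 h at 37 C, 5% CO2. Lysis with saponin/Triton buffer containing SYBR Green I, overnight at room temperature in the dark; DNA fluorescence (485/535 nm) normalised to 0.29 uM artemisinin and DMSO.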

Row | SMILES | parasite growth remaining, % of DMSO control (lower = more inhibition)
1 | COc1cc2c(cc1OC)[C@@H]1C(=O)c3ccc4c(c3O[C@@H]1CO2)C=CC(C)(C)O4 | 91.2%
2 | Cn1c(Nc2ccc(C(F)(F)F)cc2)nc2cc(Oc3ccnc(-c4ncc(C(F)(F)F)[nH]4)c3)ccc21 | 10.9%
3 | C#CCC(Cc1cnc2nc(N)nc(N)c2n1)c1ccc(C(=O)N[C@@H](CCC(=O)O)C(=O)O)cc1 (stereo partly specified) | 8.51%
4 | Cc1ccccc1C(=O)Nc1ccc(C(=O)N2CCCC(O)c3cc(Cl)ccc32)c(C)c1 (stereo unspecified) | 75.6%
5 | N#Cc1ccc(COC[C@H]2O[C@@H](n3c(NCc4ccc(Cl)c(Cl)c4)nc4c(N)ncnc43)[C@@H](O)[C@@H]2O)cc1 | 48.6%
6 | COc1ccc2cc([S+]([O-])Cc3ncc(C)c(OC)c3C)nc2c1 | 87.1%
7 | O=C(O)CCCCC(CCSCc1ccccc1)SCc1ccccc1 (stereo unspecified) | 96.3%
8 | N[C@H]1CN(c2c(F)cc3c(=O)c(C(=O)O)cn(C4C[C@@H]4F)c3c2Cl)CC12CC2 (stereo partly specified) | 24.5%
9 | CN(C)c1ccc2cc(C(=O)N[C@@H](CCCN=C(N)CCl)C(=O)NCc3ccccc3)ccc2c1 | 8.25%
10 | Cc1cc(O)c2c(c1)C(=O)c1cccc(O)c1C2=O | 85.9%
11 | COc1cccc2c1C(=O)c1c(O)c3c(c(O)c1C2=O)C[C@@](O)(C(=O)CO)C[C@H]3O[C@H]1C[C@H](N)[C@H](O)[C@H](C)O1 | 5.82%
12 | Cc1onc(-c2ccccc2)c1C(=O)N[C@@H]1C(=O)N2[C@@H](C(=O)O)C(C)(C)S[C@@H]12 | 99.9%
13 | COC(=O)C1C2CC3c4[nH]c5cc(OC)ccc5c4CCN3CC2CC(OC(=O)c2cc(OC)c(OC)c(OC)c2)C1OC (stereo unspecified) | 39.3%
14 | CCCCCCCN(CC)CCCC(O)c1ccc(NS(C)(=O)=O)cc1 (stereo unspecified) | 83.7%
15 | COc1cc(C)c(Sc2cnc(NC(=O)c3ccc(CNC(C)C(C)(C)C)cc3)s2)cc1C(=O)N1CCN(C(C)=O)CC1 (stereo unspecified) | 11%
16 | CC1=C(C(=O)Nc2cc3cn[nH]c3cc2F)C(c2ccc(Cl)cc2F)N=C(c2ccnc(Cl)c2)N1 (stereo unspecified) | 36.2%
17 | COc1cc(C=CC(=O)CC(=O)C=Cc2ccc(O)c(OC)c2)ccc1O | 7.94% [at 57.5 µM]
18 | COc1cc(C)c(C=CC(C)=CC=CC(C)=CC(=O)O)c(C)c1C | 115%
19 | O=C(O)CCCCCC(=O)NN=C1CCCC1 | 100%
20 | C[C@]12CC[C@@H]3c4ccc(O)cc4CC[C@H]3[C@H]1CC[C@H]2O | 93.3%
21 | Nc1ccn(C2CO[C@H](CO)O2)c(=O)n1 (stereo partly specified) | 105%
22 | C[C@H](O)[C@@H]1C(=O)N2C(C(=O)O)=C(S[C@@H]3CN[C@H](CNS(N)(=O)=O)C3)[C@@H](C)[C@@H]12 | 99.1%
23 | O=C(C[C@@H]1CC=CCCC(=O)O[C@H](c2ccccc2)CNC1=O)NCc1ccc(Cl)cc1 | 96.1%
24 | CCCCCCCCCCCCCCCC(=O)OC[C@@H](NC(=O)C(Cl)Cl)[C@H](O)c1ccc([N+](=O)[O-])cc1 | 95.4%
25 | Cc1cnn(C)c1C(=O)Nc1cc(Nc2ccc3c(C=Cc4ccccn4)n[nH]c3c2)ccc1F | 12.8%
26 | CC(C(C)N1CC(=O)NC(=O)C1)N1CC(=O)NC(=O)C1 (stereo unspecified) | 80.3%
